Experimental data reported in PubChem BioAssay AID449762 (Southern Research Specialized Biocontainment Screening …, 2010).
The whole screen tested about 330,000 compounds, of which about 1,900 (0.58%) were called active. About 4% were inconclusive and are not listed. No stated cut-off is given here; in the data, inconclusive means inhibition above about 70% without an active follow-up result; inactive means below that. Only a sample is shown. Results with a measured potency or affinity are listed apart.

Test: M. tuberculosis growth inhibition, HTS (AID 449762);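 further: bacterial growth assessed after seven days of incubation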
Conditions: M. tuberculosis H37Rv growth inhibition, 7H9 media; at 25 µM; hits give high values

SMILES	inhibition
O=C(NNc1ncnc2ccccc12)c1cccc(Cl)c1	-0.01% (inactive)
CN(Cc1cccc(F)c1)C(=O)c1cccc(S(=O)(=O)N2CCN(Cc3ccccc3)CC2)c1	-18.2% (inactive)
O=C(Nc1ccc(C(=O)NCc2ccc(F)cc2)cc1)C1=CSCCO1	-4.67% (inactive)
Cc1ccc(CNC(=O)c2ccc(NC(=O)C3=CSCCO3)cc2)cc1	-1.39% (inactive)
Cc1nc(-c2ccccc2)sc1C1(C)CC(c2ccc(C#N)cc2)=NO1 (stereo unspecified)	-2.7% (inactive)
Cc1nc(-c2ccc(Cl)cc2)sc1C1(C)CC(c2ccc(Cl)cc2)=NO1 (stereo unspecified)	0.85% (inactive)
c1ccc(-c2cc3ccccc3cn2)cc1	12.7% (inactive)
Cc1cnc(NC2=NCCC2)s1	4.98% (inactive)
CCCNC(=O)c1ccc(COc2ccc(C(C)(C)C)cc2)o1	1.87% (inactive)
COc1ccccc1NC(=O)c1nn(-c2ccccc2)ccc1=O	5.5% (inactive)
CN(CC(=O)NC(=O)NCc1ccco1)Cc1nc2ccccc2c(=O)[nH]1	-5.09% (inactive)
O=C(OC(C(=O)NCc1ccc2c(c1)OCO2)c1ccccc1F)c1ccco1 (stereo unspecified)	2.01% (inactive)
COc1ccccc1C(=O)N/N=C(\C)CC(=O)Nc1ccc2c(c1)OCCO2	1.17% (inactive)
C/C(CC(=O)Nc1ccc2c(c1)OCCO2)=N\NC(=O)c1ccccc1Cl	5.1% (inactive)
CC(C)(C)c1ccc(C(=O)NCCCNC(=O)c2ccccn2)cc1	8.46% (inactive)
COC(=O)c1c(NC(=O)CCC(=O)O)sc2c1CCCCC2	19.9% (inactive)
COc1ccc(OC)c(Nc2nc(N)c([N+](=O)[O-])c(NC3CCCCC3)n2)c1	-3.37% (inactive)
Nc1nc(Nc2ccccc2)nc(NC2CCCCC2)c1[N+](=O)[O-]	29.1% (inactive)
COc1ccc(OC)c(S(=O)(=O)N2CCN(C(=O)CCc3ccccc3)CC2)c1	-9.07% (inactive)
CC12CCC(C/C1=N\N=C1\NC(=O)/C(=C\c3cccc(Br)c3)S1)C2(C)C (stereo unspecified)	21.6% (inactive)
Cc1cccc(C(=O)O/N=C2/CC3CCC2(C)C3(C)C)c1 (stereo unspecified)	5.89% (inactive)
COc1ccc(CC(=O)O/N=C(\N)Cc2ccc(OC)c(OC)c2)cc1	2.93% (inactive)
O=C1c2ccccc2CN1C(CO)Cc1ccccc1 (stereo unspecified)	-7.4% (inactive)

SMILES	inhibition
COCCNC(=S)N/N=C(\C)CCc1ccc2c(c1)OCO2	8.49% (inactive)
C/C(CCc1ccc2c(c1)OCO2)=N\NC(=O)c1ccccc1	1.21% (inactive)
O=C(N/N=C/c1ccccc1OC(=O)N1CCOCC1)c1cccs1	25.5% (inactive)
COc1ccc(NS(=O)(=O)c2cccc(C(=O)Nc3cccc(C(=O)O)c3)c2)cc1	-7.77% (inactive)
CCOc1cc(/C=N/NC(=O)COc2ccc(C)cc2)ccc1OC(=O)c1cccs1	8.62% (inactive)
COc1cc(/C=N/NC(=O)COc2ccccc2C)ccc1OC(=O)c1cccs1	-7.68% (inactive)
COC(=O)c1cc(S(=O)(=O)Nc2nn(C)c3ccccc23)oc1C	1.72% (inactive)
COCCN(C(=O)COC(=O)CSc1ccc2ccccc2c1)c1c(N)n(Cc2ccccc2)c(=O)[nH]c1=O	0.46% (inactive)
C=CCNC(=O)c1onc(CSc2ccncc2)c1C(=O)NCC=C	-11.3% (inactive)
Cc1ccc(S(=O)(=O)n2nc(C)c(S(=O)(=O)N3CCOCC3)c2C)cc1	-4.96% (inactive)
Cc1ccc(-c2cc(C(F)(F)F)n3ncc(C(=O)N4CCCCC4c4cccnc4)c3n2)cc1 (stereo unspecified)	-0.42% (inactive)
O=C(c1cnn2c(C(F)(F)F)cc(-c3ccccc3)nc12)N1CCCCC1c1cccnc1 (stereo unspecified)	61.7% (inactive)
C[C@]12c3[nH]c4ccccc4c3CCN1C(=O)C(CC(=O)NCC13CC4CC(CC(C4)C1)C3)C[C@@H]2C(=O)N1CCCCC1 (stereo partly specified)	21.5% (inactive)
CC(C)N(C(=O)[C@H]1CC(CC(=O)NCC23CC4CC(CC(C4)C2)C3)C(=O)N2CCc3c([nH]c4ccccc34)[C@]12C)C(C)C (stereo partly specified)	69.1% (inactive)
COc1cc([N+](=O)[O-])ccc1NC(=O)NCc1ccco1	-4.54% (inactive)
COc1ccccc1CNC(=O)c1c(-c2ccccc2)nn(-c2ccccc2)c1C	6.07% (inactive)
CC(=O)c1c(N2CCN(Cc3ccccc3)CC2)[nH]c(-c2ccccc2)nc1=S	-2.96% (inactive)
CC(=O)c1c(N2CCOCC2)[nH]c(-c2ccccc2)nc1=S	43.5% (inactive)
CC(C)[C@H](NC(=O)[C@@H]1Cc2ccccc2CN1C(=O)OC(C)(C)C)C(=O)NCc1ccco1	2.19% (inactive)
COc1ccc([N+](=O)[O-])cc1NS(=O)(=O)c1cccc(C(=O)OC2CCOC2=O)c1 (stereo unspecified)	-6.35% (inactive)
O=C(NCCc1csc(-c2cccnc2)n1)c1ccccc1	-11.6% (inactive)
O=C1CN(C(=O)OCc2ccccc2)c2ccccc2N1	-1.7% (inactive)
CN(c1ccccc1)S(=O)(=O)c1ccc(Cl)c(C(=O)NCc2ccccc2CN2CCCC2)c1	-5.7% (inactive)

SMILES	inhibition
O=C(NCc1ccccc1CN1CCCC1)c1cccc(S(=O)(=O)N2CCCC2)c1	-11.2% (inactive)
CC1CCCCC1NC(=O)c1cc(=O)[nH]c2ccccc12 (stereo unspecified)	-4.11% (inactive)
CC1CCCCC1NC(=O)c1ccc2c(c1)OCCO2 (stereo unspecified)	8.58% (inactive)
Cc1ccc(C(OC(=O)c2ccco2)C(=O)NCc2cccs2)cc1 (stereo unspecified)	3.55% (inactive)
O=C(O)c1cccc(NC(=S)NC(=O)c2ccc(-c3ccc(Cl)cc3)o2)c1	1.13% (inactive)
Cc1cc2ncn(C(=O)c3ccc4c(c3)OCO4)c2cc1C	6.27% (inactive)
Cc1cccc(C(=O)Nc2ccc(S(=O)(=O)N3CCOCC3)cc2)c1[N+](=O)[O-]	6.13% (inactive)
COc1cccc2sc(Nc3nnc(-c4ccccc4Cl)o3)nc12	46.2% (inactive)
COc1ccccc1-c1nnc(Nc2nc3c(OC)cccc3s2)o1	6.89% (inactive)
COc1cccc(CN2CCN(Cc3cc4ccccc4o3)CC2CCO)c1 (stereo unspecified)	-6.38% (inactive)
CC(C)OCCCn1c(-c2ccc(Br)cc2)c[nH]c1=S	8.53% (inactive)
COc1ccc(OC)c(-n2c(-c3cccc(O)c3)n[nH]c2=S)c1	2.31% (inactive)
CCN(CC)C(=O)c1cc2cc([N+](=O)[O-])ccc2s1	6.23% (inactive)
CCN(CC)C(=O)c1ccc(Oc2ccc([N+](=O)[O-])cc2Cl)cc1	4.15% (inactive)
O=C(COc1ccc(Br)cc1)N1CCc2ccccc2C1	1.78% (inactive)
CC(C)C(NC(=O)c1c(F)cccc1F)C(=O)N1CCN(c2ccccc2F)CC1 (stereo unspecified)	5.13% (inactive)
O=C(O)c1ccc(N=N/C(=N\Nc2ccc(C(=O)O)cc2)c2ccccc2)cc1	11.8% (inactive)
O=C(/C(=N\Nc1ccc(Br)cc1)Sc1nnnn1-c1ccccc1)c1ccccc1	2.41% (inactive)
O=C(Cc1n[nH]c(=O)c2ccccc12)Nc1cccc(S(=O)(=O)N2CCCCCC2)c1	34.4% (inactive)
c1ccc(Cn2nnc3c(N4CCCC4)ncnc32)cc1	1.78% (inactive)
c1ccc(Cn2nnc3c(N4CCc5ccccc54)ncnc32)cc1	-4.04% (inactive)
CC(c1ccccc1)n1cnc2ccccc2c1=O (stereo unspecified)	3.81% (inactive)
CCOC(=O)Cn1c(C(C)=O)nc2ccccc21	-5.86% (inactive)

SMILES	inhibition
CCOc1ccc2nc(SC3CC(=O)N(c4ccc(OC)cc4OC)C3=O)sc2c1 (stereo unspecified)	37.3% (inactive)
COc1cccc(COC(=O)Nc2ccccc2F)c1	4.89% (inactive)
CN(C)c1ccc(NC(=O)CN2C3CCCC2CC(NC(=O)c2ccccc2)C3)cc1 (stereo unspecified)	49% (inactive)
COc1cccc(C(=O)NC2CC3CCCC(C2)N3CC(=O)Nc2ccccc2)c1 (stereo unspecified)	46.8% (inactive)
COc1ccc(OC)c(NC(=O)CN2C(=O)NC3(CCCc4ccccc43)C2=O)c1 (stereo unspecified)	0.98% (inactive)
COc1ccc(NC(=O)CN2C(=O)NC3(CCCc4ccccc43)C2=O)c(OC)c1 (stereo unspecified)	-0.44% (inactive)
COc1ccc(N2CCN(C3CCCN(Cc4ccccc4OCCO)C3)CC2)cc1 (stereo unspecified)	-8.3% (inactive)
CS(=O)(=O)N(CC(=O)N1CCCC1)c1ccccc1F	-1.03% (inactive)
O=C(Nc1ccc2c(c1)CCCN2C(=O)c1cccs1)c1cccc(F)c1	25.3% (inactive)
CC1=NN(c2ccccc2)C(=O)/C1=C/c1c(O)n(-c2ccc(F)cc2)[nH]c1=O	-0.04% (inactive)
CC1=NN(c2ccccc2)C(=O)/C1=C/c1c(C)[nH]n(-c2ccc(C)cc2)c1=O	3.09% (inactive)
Cc1ccc(-c2nc(N)n(S(C)(=O)=O)n2)cc1	-7.35% (inactive)
Nc1nc2sc3c(c2c(=O)s1)CCCC3	-5.9% (inactive)
Nc1c2c(nc3sc4c(c13)CCCC4)CCCCCC2	11.9% (inactive)
CCN1CCN(C(c2ccccc2)c2nnnn2Cc2ccc3c(c2)OCO3)CC1 (stereo unspecified)	-1.8% (inactive)
COCCn1nnnc1C(c1ccccc1)N1CCN(Cc2ccc3c(c2)OCO3)CC1 (stereo unspecified)	5.3% (inactive)
Cc1cc(C(=O)CSc2nnc(-c3ccco3)o2)c(C)n1C	0.77% (inactive)
COc1ccc(N2CCN(C(=O)CSc3nc(C)cs3)CC2)cc1	13.4% (inactive)
COCC(C)n1c(SCC(=O)Nc2oc(C)c3c(C)n[nH]c(=O)c23)nc2ccccc2c1=O (stereo unspecified)	1.83% (inactive)
COc1cccc2cc(C(=O)N(C)C3CCN(C)CC3)c(=O)oc12	2.2% (inactive)
CCOc1ccc(NC(=O)Nc2cccn(Cc3ccccc3)c2=O)cc1	11.4% (inactive)
CSc1ccc(NC(=O)Nc2cccn(Cc3ccccc3F)c2=O)cc1	0.76% (inactive)
